Laboratory results reported in PubChem BioAssay AID1159580 (chemical genetic matrix, 2015).
Several values for one entry are separate records, joined by “and”; a condition that tells them apart may be missing. Equal values may be shown once. The campaign covered roughly 5,500 compounds. About 2,000 (36%) were called active. Not shown: some 18% with an inconclusive outcome. No stated cut-off is given here; in the data, active means normalized growth mostly below about 0.91 (no sharp cut-off); inconclusive means no clear call, values can overlap the other calls; inactive means mostly above about 0.92. The list shows a part of the results.

Test: chemical genetic growth profiling, strain panel (AID 1159580);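 further: tested at 20 µM; growth read once vehicle control cultures reached saturation at 30 °C; 1 = growth at the plate median or of vehicle wells; lower values mean less growth of the strain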
Details: growth OD

Measured: normalized growth

CCCNC(C)C(=O)Nc1ccccc1C (stereo unspecified)
inactive: S. cerevisiae deletion strains, locus YJR066W, strain TOR1, active compounds read low 0.979 | S. cerevisiae deletion strains, locus YJR075W, strain HOC1, active compounds read low 1.01 | S. cerevisiae deletion strains, locus YKL009W, strain mrt4, active compounds read low 1 | S. cerevisiae deletion strains, locus YKL068W, active compounds read low 0.99 | S. cerevisiae deletion strains, locus YKL085W, strain MDH1 (second series), active compounds read low 1 | S. cerevisiae deletion strains, locus YKL085W, strain MDH1, active compounds read low 1 | S. cerevisiae deletion strains, locus YKL160W, strain elf1, active compounds read low 1.01 | S. cerevisiae deletion strains, locus YKL190W, strain CNB1, active compounds read low 1 | S. cerevisiae deletion strains, locus YKR001C, strain vps1, active compounds read low 1 | S. cerevisiae deletion strains, locus YKR026C, strain gcn3, active compounds read low 1 | S. cerevisiae deletion strains, locus YKR091W, strain srl3, active compounds read low 1 | S. cerevisiae deletion strains, locus YLL001W, strain dnm1, active compounds read low 1.01 | S. cerevisiae deletion strains, locus YLL026W, active compounds read low 1.01 | S. cerevisiae deletion strains, locus YLL041C, strain sdh2, active compounds read low 0.997 | S. cerevisiae deletion strains, locus YLR027C, strain aat2, active compounds read low 1.01 | S. cerevisiae deletion strains, locus YLR039C, strain RIC1, active compounds read low 1.03 | S. cerevisiae deletion strains, locus YLR058C, strain SHM2, active compounds read low 1.01 | S. cerevisiae deletion strains, locus YLR102C, strain apc9, active compounds read low 0.989 | S. cerevisiae deletion strains, locus YLR113W, strain HOG1, active compounds read low 1.09 | S. cerevisiae deletion strains, locus YLR221C, strain rsa3, active compounds read low 0.988 | S. cerevisiae deletion strains, locus YLR258W, strain gsy2, active compounds read low 0.999 | S. cerevisiae deletion strains, locus YLR262C, strain YPT6 (second series), active compounds read low 1.02 | S. cerevisiae deletion strains, locus YLR262C, strain YPT6, active compounds read low 1.07 | S. cerevisiae deletion strains, locus YLR268W, strain sec22, active compounds read low 0.989 | S. cerevisiae deletion strains, locus YLR320W, strain mms22, active compounds read low 1.01 | S. cerevisiae deletion strains, locus YLR330W, strain CHS5, active compounds read low 1.01 | S. cerevisiae deletion strains, locus YLR342W, strain FKS1 (second series), active compounds read low 0.996 | S. cerevisiae deletion strains, locus YLR342W, strain FKS1, active compounds read low 1.01 | S. cerevisiae deletion strains, locus YLR357W, strain rsc2, active compounds read low 0.981 | S. cerevisiae deletion strains, locus YLR370C, strain arc18, active compounds read low 1.01 | S. cerevisiae deletion strains, locus YLR371W, strain rom2, active compounds read low 0.983 | S. cerevisiae deletion strains, locus YLR384C, strain iki3, active compounds read low 1.01 | S. cerevisiae deletion strains, locus YLR418C, strain cdc73, active compounds read low 0.967 | S. cerevisiae deletion strains, locus YML016C, strain PPZ1, active compounds read low 1.01 | S. cerevisiae deletion strains, locus YML032C, strain rad52, active compounds read low 0.987 | S. cerevisiae deletion strains, locus YML120C, strain ndi1, active compounds read low 1 | S. cerevisiae deletion strains, locus YML124C, strain tub3, active compounds read low 0.989 | S. cerevisiae deletion strains, locus YMR058W, strain fet3, active compounds read low 1 | S. cerevisiae deletion strains, locus YMR078C, strain ctf18, active compounds read low 0.993 | S. cerevisiae deletion strains, locus YMR125W, strain sto1, active compounds read low 1.02 | S. cerevisiae deletion strains, locus YMR129W, active compounds read low 1 | S. cerevisiae deletion strains, locus YMR205C, strain PFK2, active compounds read low 1 | S. cerevisiae deletion strains, locus YMR223W, strain ubp8, active compounds read low 0.972 | S. cerevisiae deletion strains, locus YMR231W, strain pep5, active compounds read low 1.01 | S. cerevisiae deletion strains, locus YMR263W, strain SAP30, active compounds read low 1 | S. cerevisiae deletion strains, locus YMR307W, strain GAS1, active compounds read low 0.949 | S. cerevisiae deletion strains, locus YNL067W, strain RPL9B, active compounds read low 1.02 | S. cerevisiae deletion strains, locus YNL071W, strain lat1, active compounds read low 1 | S. cerevisiae deletion strains, locus YNL153C, strain GIM3, active compounds read low 0.963 | S. cerevisiae deletion strains, locus YNL175C, strain NOP13, active compounds read low 1.01 | S. cerevisiae deletion strains, locus YNL183C, strain NPR1, active compounds read low 1 | S. cerevisiae deletion strains, locus YNL197C, strain WHI3, active compounds read low 1.04 | S. cerevisiae deletion strains, locus YNL209W, strain ssb2, active compounds read low 1 | S. cerevisiae deletion strains, locus YNL224C, strain SQS1, active compounds read low 0.989 | S. cerevisiae deletion strains, locus YNL233W, strain BNI4, active compounds read low 1.03 | S. cerevisiae deletion strains, locus YNL248C, strain rpa49, active compounds read low 1.01 | S. cerevisiae deletion strains, locus YNL250W, strain rad50, active compounds read low 0.983 | S. cerevisiae deletion strains, locus YNL271C, strain bni1, active compounds read low 0.996 | S. cerevisiae deletion strains, locus YNL298W, strain CLA4, active compounds read low 0.985 | S. cerevisiae deletion strains, locus YNL307C, strain MCK1, active compounds read low 0.998 | S. cerevisiae deletion strains, locus YNL322C, strain KRE1 (second series), active compounds read low 1 | S. cerevisiae deletion strains, locus YNL322C, strain KRE1, active compounds read low 1 and 1.02 | S. cerevisiae deletion strains, locus YNR049C, strain mso1, active compounds read low 1.01 | S. cerevisiae deletion strains, locus YNR052C, strain pop2, active compounds read low 0.998 | S. cerevisiae deletion strains, locus YOL006C, strain TOP1, active compounds read low 1.04 | S. cerevisiae deletion strains, locus YOL012C, strain htz1 0.66 | S. cerevisiae deletion strains, locus YOL147C, strain pex11, active compounds read low 0.979 | S. cerevisiae deletion strains, locus YOR001W, strain rrp6, active compounds read low 0.994 | S. cerevisiae deletion strains, locus YOR061W, strain CKA2, active compounds read low 1.02 | S. cerevisiae deletion strains, locus YOR069W, strain VPS5, active compounds read low 1 | S. cerevisiae deletion strains, locus YOR070C, strain gyp1, active compounds read low 1 | S. cerevisiae deletion strains, locus YOR080W, strain dia2, active compounds read low 0.999 | S. cerevisiae deletion strains, locus YOR083W, strain WHI5 (second series), active compounds read low 1.01 | S. cerevisiae deletion strains, locus YOR083W, strain WHI5, active compounds read low 1 | S. cerevisiae deletion strains, locus YOR106W, strain vam3, active compounds read low 1 | S. cerevisiae deletion strains, locus YOR136W, strain idh2, active compounds read low 0.992 | S. cerevisiae deletion strains, locus YOR144C, strain elg1, active compounds read low 0.977 | S. cerevisiae deletion strains, locus YOR184W, strain ser1, active compounds read low 0.968 | S. cerevisiae deletion strains, locus YOR231W, strain MKK1, active compounds read low 1.09 | S. cerevisiae deletion strains, locus YOR265W, strain rbl2, active compounds read low 1.01 | S. cerevisiae deletion strains, locus YOR270C, strain vph1, active compounds read low 0.987 | S. cerevisiae deletion strains, locus YOR290C, strain snf2, active compounds read low 0.992 | S. cerevisiae deletion strains, locus YOR316C, strain cot1, active compounds read low 0.998 | S. cerevisiae deletion strains, locus YPL051W, strain arl3, active compounds read low 1 | S. cerevisiae deletion strains, locus YPL055C, strain LGE1, active compounds read low 1 | S. cerevisiae deletion strains, locus YPL078C, strain atp4, active compounds read low 0.999 | S. cerevisiae deletion strains, locus YPL106C, strain sse1, active compounds read low 0.989 | S. cerevisiae deletion strains, locus YPL240C, strain hsp82, active compounds read low 1.01 | S. cerevisiae deletion strains, locus YPL241C, strain CIN2, active compounds read low 1.01 | S. cerevisiae deletion strains, locus YPL256C, strain CLN2, active compounds read low 1.09 | S. cerevisiae deletion strains, locus YPR119W, strain clb2, active compounds read low 0.99 | S. cerevisiae deletion strains, locus YPR141C, strain kar3, active compounds read low 0.984 | S. cerevisiae deletion strains, locus YPR163C, strain tif3, active compounds read low 0.99 | S. cerevisiae deletion strains, locus YPR167C, strain met16, active compounds read low 0.994 | S. cerevisiae deletion strains, strain wtn01, active compounds read low 0.993 | S. cerevisiae strains, strain wild type, active compounds read low 1.01
